Sampled rows, rich in hits. Any-hit rate of the full collection: about 7.3%.
NPC1 promoter act – activates the NPC1 promoter | Huh7 NPC1 promoter luciferase reporter, 24 h | Potency, µM (doses to about 9.22 µM), without a hit: at the top dose activation, hits mostly activators | 320,000 compounds, 2.4% hits | AID 485313; also: % of control where 0% means no effect; nearly all actives have a fitted effect of over 60% in size
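Stable NPC1-promoter luciferase Huh7 line; cpd (DMSO) 24 h, 37 °C, 5% CO2; Amplite luciferase reagent 10 min RT; luminescence readout. qHTS format.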
ELG1 genotoxic – induces genotoxicity in HEK293T cells with luciferase-tagged ELG1 | HEK293T ELG1-luciferase reporter, luminescence, 16 h | Potency, µM (series often up to 46 µM), for inactives: top-dose activity change, positive = activation, actives largely listed as activators | 330,000 compounds, 1.3% hits | AID 504466; also: % of control where 0% means no effect; nearly all actives have a fitted effect of over 60% in size
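After overnight (16 hr) compound treatment at 37 °C, ELG1-luciferase HEK293T cells were lysed with ONE-Glo; luminescence quantified 30 min later at room temperature.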
FLuc modulator – firefly luciferase modulation, counter-screen for miR-21 project. purified FLuc, Km substrates, luminescence inhibition. 360,000 compounds, 6.9% hits. Potency, µM (doses to about 57.5 µM), without a hit: top-dose activity change, negative = inhibition, usual class: inhibitors. P08659;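 also: plate controls were vehicle for no effect and reference inhibitor for full effect; nearly all actives have a fitted effect of over 55% in size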
Target sequence (P08659 whole entry, looked up): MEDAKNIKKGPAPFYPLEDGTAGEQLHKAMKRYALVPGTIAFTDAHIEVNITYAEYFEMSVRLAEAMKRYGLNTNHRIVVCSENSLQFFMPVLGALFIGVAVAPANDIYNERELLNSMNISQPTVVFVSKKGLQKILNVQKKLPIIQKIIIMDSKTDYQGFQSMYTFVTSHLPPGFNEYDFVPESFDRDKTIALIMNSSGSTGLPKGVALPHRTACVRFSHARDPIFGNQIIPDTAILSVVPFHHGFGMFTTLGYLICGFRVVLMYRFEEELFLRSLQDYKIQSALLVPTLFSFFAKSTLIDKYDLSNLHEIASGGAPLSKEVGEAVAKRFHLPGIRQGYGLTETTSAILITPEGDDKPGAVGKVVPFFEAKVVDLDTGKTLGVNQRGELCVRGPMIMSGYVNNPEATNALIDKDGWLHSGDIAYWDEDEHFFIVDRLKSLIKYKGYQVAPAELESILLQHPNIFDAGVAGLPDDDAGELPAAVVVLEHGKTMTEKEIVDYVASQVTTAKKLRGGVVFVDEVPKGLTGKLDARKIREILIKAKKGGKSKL
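Purified P. pyralis luciferase (10nM final) with 10uM D-luciferin and 10uM ATP (Km levels) in 50mM Tris acetate pH 7.5, 10mM Mg acetate, 0.01% Tween-20, 0.05% BSA; qHTS 6-point titration, ~60 µM downward; luminescence read.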
Rab9 prom act – activators of Rab9 promoter; Huh7 Rab9 promoter-luciferase reporter, luminescence, 24 h; Potency, µM (series often up to 9.22 µM), for inactives: at the highest dose activation, negative = inhibition, usual class: activators; 320,000 compounds, 2.8% hits; AID 485297; also: % of control where 0% means no effect; nearly all actives have a fitted effect of over 60% in size
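Cells were plated at 1500 per well in reduced-serum medium with 10% FBS and left 2 h. Compound in DMSO was then added for 24 h at 37 °C. Reporter signal was read by luminescence after 10 min with luciferase detection reagent.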
SMN2 splice enh – enhancers of SMN2 splice variant expression. HEK293 SMN2-luciferase splicing reporter, luminescence, 30-36 h. AID 1458. 210,000 compounds, 2.8% hits. Potency, µM (highest dose often 46.1 µM), inactives show at the top dose activity change, positive = activation, hits mostly activators; also: % of control where 0% means no effect; nearly all actives have a fitted effect of over 55% in size
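HEK293 cells carry an SMN2 minigene-luciferase reporter in which exon 7 inclusion puts luciferase in frame. Cells were seeded at 2000 cells/well, attached for 10-12 hours, then exposed to compounds for 30-36 hours at 37C before ONE-Glo luminescence.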
uPA generation – cell surface uPA generation inhibition | Potency, µM (series often up to 38.3 µM), for the others: at the highest dose activity change, negative = inhibition, hits mostly inhibitors | 330,000 compounds, 0.31% hits | cell surface uPA generation assay, qHTS; active = well fitted inhibition curve with a large enough effect; inconclusive = small, poorly fitted or top-dose-only effect; inactive = no such curve, though single readings can be large or run the other way; tested in mouse RAW 264.7 cells; also: % is scaled to controls: 0 for no effect and ±100 for the full control effect; nearly all actives have a fitted effect of over 55% in size
* marks the source's active call; other numbers are inactive results; ? = inconclusive; / = no result given; [ ] = dose if it differs, or a comment. Unless noted, calls follow the shape of the dose curve; as a rule, active = well fitted curve in the direction sought with a large enough effect; inconclusive = small, poorly fitted or top-dose-only effect, or another doubt; inactive = no such curve, though single readings can be large; an effect the other way counts as inactive or inconclusive. Potency is read from the fitted curve at half-maximal effect.

SMILES	NPC1 promoter act	ELG1 genotoxic	FLuc modulator	Rab9 prom act	SMN2 splice enh	uPA generation
Cc1cc(C)c(NC(=O)c2ncoc2-c2ccco2)c(C)c1	/	/	-2%	/	/	/
CCOc1ccc2nc(Cl)c(C3CC(c4ccc(C)cc4)=NN3C(=O)CCC(=O)O)cc2c1 (stereo not given)	/	/	-16%	/	2%	/
Cc1cc(C)cc(C(=O)Nc2cc3c4c(c2)CC(=O)N4CCC3)c1	-6%	3%	7%	-4%	/	14%
Cc1c(C=C2C(=O)c3ccccc3C2=O)cc(C#N)n1C	-4%	-2%	1%	-5%	/	4%
Cc1cn2c(=O)cc(COC(=O)COc3ccccc3C)nc2s1	/	/	5%	/	/	/
COc1cc(OC)cc(C(=O)NCC(=O)Nc2ccc(-c3ccccc3)cc2)c1	-6%	?	15µM*	28%	/	-16%
COC(=O)c1ccc(OC(=O)c2ccc(OCc3c(C)noc3C)c(OC)c2)cc1	-4%	7%	0%	1%	-11%	/
Cc1ccccc1C(=O)Oc1ccc(-c2csnn2)cc1	0%	?	12µM*	-1%	/	0%
CCc1ccc(OC(=O)c2ccn(CC)n2)cc1	0%	3%	15µM*	3%	3%	9%
O=C(COc1cc(Cl)c(Cl)cc1Cl)Nc1cccc(O)c1	-1%	?	1.1µM*	-3%	/	12%
COc1ccc(OCC(=O)NC2CC(=O)N(c3cccc(OC)c3)C2)cc1 (stereo not given)	/	/	-5%	/	/	/
CCCCOc1ccc(CSC2=NCCN2)cc1[N+](=O)[O-]	20%	1%	-2%	9%	11%	6.3µM*
CCOc1cc(/C=N/NC(=O)c2ccc(O)cc2)ccc1Oc1nc(Cl)ncc1F	-1%	-12%	-17%	1%	3%	-20%
O=C(Nc1ccccc1)c1ccc(-c2ccc([N+](=O)[O-])cc2)o1	?	14%	13µM*	22%	/	-4%
CCOc1ccc(NC(=O)c2nn(C)cc2Br)cc1	?	?	7.6µM*	3.2µM*	/	?
COc1cc(C(=O)OCC(=O)Nc2ccc(SC(F)F)cc2)cc(OC)c1OC	-2%	-1%	1%	-8%	-99%	3%
O=S(=O)(Nc1cccc(-c2ccc(N3CCOCC3)nn2)c1)c1ccc(F)c(C(F)(F)F)c1	/	/	9.5µM*	/	/	/
COc1ccccc1N1CCN(C(=O)c2cc3c(=O)n(Cc4cccnc4)ccc3nc2C)CC1	/	/	4%	/	/	/
CS(=O)(=O)N1CCc2cc(C(=O)Nc3ccc(Cl)c(C(F)(F)F)c3)ccc21	/	/	-2%	/	-18%	/
O=C1C2=C(C(=O)c3ccccc31)C1O[C@](c3ccsc3)(Cc3ccccc31)O2	-7%[1.84 µM]	/	1%[11.5 µM]	-5%[1.84 µM]	/	/
O=c1[nH]c(SCc2ccc(Cl)cc2)nc2ccsc12	30%	11%	6µM*	?	?	-4%
Oc1c(N=Nc2ccccc2)sc2ccccc12	?	2.3µM*	0.38µM*	3.2µM*	/	-20%
CCN(CCCNC(=O)CN1N=C(c2ccccc2)CCC1=O)c1ccccc1	/	/	1%	/	/	/
O=C(CN1C(=O)c2cccnc2Sc2ccccc21)Nc1cc(F)ccc1F	/	/	-5%	/	/	/
Cc1nnc2c3ccccc3c(-c3cccs3)nn12	-22%	13µM*	0%	0%	11µM*	1%
SMILES	NPC1 promoter act	ELG1 genotoxic	FLuc modulator	Rab9 prom act	SMN2 splice enh	uPA generation
Cc1csc(NS(=O)(=O)c2ccc(Cl)cc2)n1	-4%	-5%	1%	9%	/	1%
CCc1ccc(OCC(=O)Nc2c(C(=O)c3ccccc3)oc3ccccc23)cc1	/	/	3%	/	25%	/
CCOc1ccc(CCNC(=O)CCc2nc(-c3ccc(OC)cc3)no2)cc1OCC	1%	0%	8%	1%	-18%	4%
N/C(Cc1ccc(Cl)cc1Cl)=N\OC(=O)Cc1cccs1	10%	12%	5.4µM*	-3%	15%	9%
CCOc1cc(CN2CCN(c3ncccn3)CC2)ccc1OC	-2%	-4%	-8%	1%	/	-3%
COc1ccc(-c2noc(CCCC(=O)Nc3ccc(C(N)=O)cc3)n2)cc1OC	4%	0%	-13%	5%	/	4%
COc1cc2c(cc1OC)/C(=C/C(=O)c1ccc(C)cc1)NCC2	-2%	7%	17µM*	6%	/	3%
O=C(NCc1cccc(Cl)c1)c1cccn1-c1nnc(N2CCCC2)s1	/	/	-16%	/	/	/
O=C(Nc1ccc2c(c1)OCO2)Nc1ccc(F)cc1F	1.4µM*	?	6µM*	1.4µM*	/	-16%
C=CCCCCCCCCCCCC(O)CC(O)CO (stereo not given) (tested in a mixture with another compound)	/	/	/	/	-4%	/
CCN(CC)c1ccc(/C=N/NC(=O)Nc2nonc2N)cc1	21%	2%	13µM*	19%	?	-3%
COc1ccc(N2CC(NC(=O)c3ccc(S(=O)(=O)N4CCOCC4)cc3)CC2=O)cc1 (stereo not given)	/	/	-4%	/	/	/
O=S(=O)(NCc1ccccn1)c1cc(C(F)(F)F)ccc1Cl	-3%	-1%	-3%	-2%	-5%	?
N/C(=N\OC(=O)CCCc1ccccc1)c1cccnc1	-2%	4%	17µM*	-1%	4%	2%
O=C(CSc1nc2c([nH]c3ccccc32)c(=O)n1-c1cccc(C(F)(F)F)c1)N1CCc2ccccc21	/	/	-1%	/	/	/
CC1CCN(c2ccc(C(=O)NCc3cccs3)cn2)CC1	?	?	24µM*	?	15%	-16%
CCOc1ccccc1NC(=O)c1ccc2[nH]c(C)c(C)c2c1	?	?	?	29%	/	5%
COc1cccc(-c2cc(C(=O)NCC3CCCO3)c3ccccc3n2)c1 (stereo not given)	-2%	-2%	27µM*	-2%	-6%	4%
Cc1ccc(NC(=O)C(C)Sc2nc(-c3ccccc3)c(C#N)c(=O)[nH]2)c(C)c1 (stereo not given)	/	/	12µM*	/	/	/
CCOc1ccc(-c2cc(CCCC(=O)N3CCN(c4ccc(OC)cc4)CC3)no2)cc1	0%	0%	?	-1%	-36%	3%
CCCN1CCC(=O)N(CCSc2ccccc2)CC1	2.8µM*	?	?	3.5µM*	/	-14%
CCC1SC(=Nc2cccc(C)c2)NC1=O (stereo not given)	0%	3%	-9%	0%	/	1%
Cc1csc(NC(=O)c2cc3c(s2)CCCC3)n1	0.56µM*	?	0.27µM*	?	/	?
Cc1ccc(C)c(N2CCN(C(=O)C3CCN(c4nc5ccc(C)cc5[nH]4)CC3)CC2)c1	/	/	-15%	/	/	/

Screens: PubChem, National Center for Advancing Translational Sciences (NCATS)
